Laboratory results published in PubChem BioAssay AID894 (National Center for Advancing Translational Sciences (NCATS), 2007).
The campaign covered roughly 150,000 compounds. About 6,500 (4.3%) were called active. About 12% were inconclusive and are not listed. Calls come from the whole dose curve; as a rule, active = well fitted inhibition curve with a large enough effect (not every such curve was filed as active); inconclusive = small, poorly fitted or top-dose-only effect, or another doubt; inactive = no such curve, though single readings can be large or run the other way. The entries come from a sample that favours actives as a whole.

biological target: 15-hydroxyprostaglandin dehydrogenase [NAD(+)] (Homo sapiens) (UniProt P15428); assay: qHTS Assay for Inhibitors of HPGD (15-Hydroxyprostaglandin Dehydrogenase); settings: purified HPGD, NADH fluorescence kinetic, PGE2 substrate; activity change, negative = inhibition: stronger effect = lower value
Sequence (P15428 whole entry, looked up): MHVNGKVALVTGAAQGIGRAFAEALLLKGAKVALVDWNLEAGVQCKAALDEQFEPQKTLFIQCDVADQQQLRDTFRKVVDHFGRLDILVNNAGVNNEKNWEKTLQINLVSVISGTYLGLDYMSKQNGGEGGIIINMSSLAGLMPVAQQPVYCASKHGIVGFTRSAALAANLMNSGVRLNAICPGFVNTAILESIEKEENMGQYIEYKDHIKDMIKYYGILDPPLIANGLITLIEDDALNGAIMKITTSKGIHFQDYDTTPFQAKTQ
Procedure, shortened: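 NADH formation kinetics: reaction with 30 uM PGE2 and 1 mM NAD+ (final), 20 nM enzyme, Tris-HCl pH 8 with Tween 20, after 15 min compound preincubation at room temperature. Fluorescence change, last versus first of five reads.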
% is set by controls: 0 for no effect and ±100 for the full control effect; potency is the fitted concentration of half-maximal effect.

SMILES	activity change, negative = inhibition	Potency
CCCCC(CC(C)O)c1n[nH]c(=S)n1-c1ccccc1 (stereo not drawn)	-3.38% (inactive)	–
Cc1cc(C)cc(OCC(=O)NNC(=O)CCN2C(=O)c3ccccc3C2=O)c1	-12.4% (inactive)	–
CN1CCC(=NNC(=O)c2ccc(N(Cc3ccc(Cl)cc3)S(C)(=O)=O)cc2)CC1	-8.83% (inactive)	–
COC(=O)c1sccc1NC(=O)COc1ccc(Cl)cc1	-12% (inactive)	–
CCC1=C/C(=C\c2ccc3c(c2)OCO3)C(=O)S1	–	28.2 µM (active)
Cc1ccc(S(=O)(=O)N(CC(=O)Nc2cccc([N+](=O)[O-])c2)Cc2ccc(Cl)cc2)cc1	-3.74% (inactive)	–
O=C(Nc1ccccc1)c1cc2ccccc2[nH]1	-6.75% (inactive)	–
Nc1nnc(SCC(=O)Nc2ccc3nc(SCC(=O)Nc4ccccc4)sc3c2)s1	–	4.47 µM (active)
COCCCNC(=O)c1ccc2c(c1)ncn2-c1ccccc1OC	–	11.2 µM (active)
COc1cccc(NC(=S)NCc2ccco2)c1	–	11.2 µM (active)
O=C(Nc1nc(-c2ccncc2)cs1)C1COc2ccccc2O1 (stereo not drawn)	–	7.94 µM (active)
O=C(COc1ccccc1)N1CCc2ccccc2C1	-7.89% (inactive)	–
COc1ccc(NC(=O)c2nc(-n3nc(C)cc3C)ccc2Cl)cc1Cl	-17.4% (inactive)	–
O=[N+]([O-])c1cccc(C2=NCCS2)c1	-12.8% (inactive)	–
COc1ccc(N2C(=O)C(O)C2c2ccc(C)cc2)cc1 (stereo not drawn)	-14.1% (inactive)	–
CCC1(C(=O)c2ccccc2)C(c2cccc([N+](=O)[O-])c2)C1(C(=O)OC)C(=O)OC (stereo not drawn)	-4.68% (inactive)	–
CC(C)CNC(=O)COC(=O)/C=C/c1ccco1	-11.3% (inactive)	–
Cn1c(=O)c2c(nc(Br)n2CCSc2nc3ccccc3o2)n(C)c1=O	–	31.6 µM (active)
c1ccc2sc(SCCSc3nc4ccccc4s3)nc2c1	0.386% (inactive)	–
Cc1c(NC(=S)Nc2ccccc2)c(=O)n(-c2ccccc2)n1C	-3.36% (inactive)	–
Cc1c(Cl)cccc1NC(=O)Nc1ccc(C(=O)N2CCCC2)cc1	–	14.1 µM (active)

SMILES	activity change, negative = inhibition	Potency
CCOc1cc(/C=N/O)ccc1OCc1ccccc1F	-1.63% (inactive)	–
COc1ccc(OCC(=O)Nc2cc(C)c(Cl)cc2OC)c([N+](=O)[O-])c1	-1.27% (inactive)	–
CCOC(=O)c1cccnc1NC(=O)c1ccncc1	-2.52% (inactive)	–
O=C(C1CCN(c2nnc(-n3cccc3)s2)CC1)N1CCc2ccccc2C1	–	14.1 µM (active)
O=C(Nc1nnc(SCc2ccccc2)s1)c1ccco1	-28% (inactive)	–
O=C(COC(=O)CCCNC(=O)c1ccc(Cl)cc1)Nc1cc(Cl)ccc1Cl	-18.1% (inactive)	–
COc1cc(Cl)c(C)cc1NC(=O)[C@@H]1CCCN1C(=O)c1cccs1	-4.97% (inactive)	–
CC(C)(C)c1nc(NCC2CCCO2)c2nnn(Cc3ccccc3)c2n1 (stereo not drawn)	-9.49% (inactive)	–
N=C1C(=O)OCC1c1ccccc1NC(=O)CN1CCCCC1 (stereo not drawn)	-11.6% (inactive)	–
COc1cc(/C=C2/C(=O)ON=C2C)ccc1OCc1ccccc1F	–	1.58 µM (active)
CCOC(=O)C1CCN(c2ccc(C(=O)O)cc2[N+](=O)[O-])CC1	-3.84% (inactive)	–
COc1ccccc1-c1nnc(NC(=O)c2ccc3ncsc3c2)o1	-16.3% (inactive)	–
COc1ccc(/C=N/NC(=O)c2ccc(Cl)cc2)cc1COC(C)=O	-5.1% (inactive)	–
COC(=O)C1=C(C)N(C)C(=S)NC1c1ccccc1 (stereo not drawn)	-10.8% (inactive)	–
Cc1ccc(NC(=O)CC2S/C(=N/N=C3\CCCc4ccccc43)NC2=O)cc1 (stereo not drawn)	-13.9% (inactive)	–
O=C(/C(=C/c1cccc(Cl)c1)c1nc2ccccc2[nH]1)c1ccccc1	-17.6% (inactive)	–
CC1CN(C(=S)SCC(=O)c2ccccc2)CC(C)O1 (stereo not drawn)	-10.1% (inactive)	–
COc1ccc(Cn2c(-c3ccc(Cl)cc3)c[n+]3ccccc23)cc1	1.07% (inactive)	–
Cc1ccc(NC(=O)CSCC(=O)N2CCOCC2)cc1	2.74% (inactive)	–
Cc1cc(C(=O)N/N=C/c2ccc(O)c([N+](=O)[O-])c2)c(C)n1-c1ccc(F)cc1	-20.1% (inactive)	–
COc1ccc(C(=O)Nc2ccc3nc(N4CCCCC4)cc(C)c3c2)cc1OC	-27.2% (inactive)	–

SMILES	activity change, negative = inhibition	Potency
Cc1ccnc(NC(=O)c2ccoc2C)c1	-2.58% (inactive)	–
Cc1cc2cc(CNC(=O)c3cccs3)ccc2[nH]1	–	7.08 µM (active)
COc1cc(/C=N/O)ccc1OCc1ccc([N+](=O)[O-])cc1	-3.26% (inactive)	–
O=C(CN1C2=NCCN2c2ccccc21)c1cccs1	-3.36% (inactive)	–
Cc1ccc(OCCCC(=O)N2CCOCC2)c(C)c1	–	20 µM (active)
O=C(CNS(=O)(=O)c1ccc(Br)s1)NCc1ccc2c(c1)OCO2	-7.58% (inactive)	–
Cc1nc(CC(=O)NNS(=O)(=O)c2ccc(F)c(Cl)c2)cs1	-9.95% (inactive)	–
O=C(/C=C/c1ccc(F)cc1)Nc1cccc(S(=O)(=O)Nc2cccc(C(F)(F)F)c2)c1	-7.72% (inactive)	–
CNC(=O)c1csc(-c2ccccc2)n1	-8.99% (inactive)	–
Cc1cccc(Cn2c(SCCO)nc3c2c(=O)n(C)c(=O)n3C)c1	-7.66% (inactive)	–
Cn1c(CNC(=O)c2ccccc2F)nnc1SCc1ccc(F)cc1	-8.88% (inactive)	–
Cc1scc(C(=O)NNC(=S)NCc2ccccc2)c1C	-7.44% (inactive)	–
CSc1c(SCc2ccccc2)cnn(Cc2ccccc2)c1=O	–	25.1 µM (active)
COc1ccccc1-n1c(C)nc2cc(C(=O)NCc3ccc4c(c3)OCO4)ccc21	-21.3% (inactive)	–
CCOc1ccc2nc(SC(CC)C(=O)Nc3cc(C)on3)sc2c1 (stereo not drawn)	0.253% (inactive)	–
O=[N+]([O-])c1ccc(N/N=C2/CCCCC2c2ccccn2)c([N+](=O)[O-])c1 (stereo not drawn)	-4.22% (inactive)	–
FC(F)(F)Oc1ccc(NC(=S)NCc2ccccc2)cc1	-11.2% (inactive)	–
CCC(C)(C(=O)NC1CCCCC1)N(C)C(=O)c1ccc2c(c1)OCO2 (stereo not drawn)	-0.912% (inactive)	–
COc1ccc2[nH]cc(CCNc3ncnc4ccc(-c5ccccc5CN(C)C)cc34)c2c1	-13.3% (inactive)	–
NC1=C([N+](=O)[O-])C(c2ccccc2)C2=C(CCCC2=O)O1 (stereo not drawn)	–	20 µM (active)
O=C(CN1CCN(c2ccc(Cl)cc2)CC1)N1CCCC1	-1.51% (inactive)	–
